The nature of assay [1]: Viability qHTS for spleen associated tyrosine kinase inhibitor (SYKi) naive MV4-11 cells (AID 1963823). Further: nearly all actives have a fitted effect of over 40% in size. The settings on record: MV4-11 AML viability, CellTiter-Glo luminescence, 72 h; series mostly up to 45 µM. The gist of the method:
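SYKi-naive MV4-11 AML cells, 500 per well, were exposed to library compounds for 72 hr at 37 C, 5% CO2. Viability was then read by CellTiter-Glo luminescence after 10 min at room temperature.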
(Quantitative high-throughput screening tests each substance at several concentrations.)

The nature of assay [2]: Viability qHTS for spleen associated tyrosine kinase inhibitor (SYKi) drug resistant MV4-11 cells (AID 1963824). Further: nearly all actives have a fitted effect of over 35% in size. The settings on record: SYKi-resistant MV4-11 viability, CellTiter-Glo, 72 h; series mostly up to 45 µM. The method, boiled down: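 SYK inhibitor-resistant MV4-11 AML cells, 500 per well, added to predispensed compounds and incubated 72 hr at 37 C, 5% CO2. Viability measured by CellTiter-Glo luminescence after 10 min at room temperature.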

Records with an inconclusive call do not appear. Unmarked numbers belong to inactive results. Activity calls are given as the source filed them. The call rests on the fitted dose curve; in most records, active means well fitted cell-killing curve with a large enough effect; inconclusive means small, poorly fitted or top-dose-only effect, or effect the other way; inactive means no such curve, though single readings can be large or run the other way.
Potency means the concentration at half of the fitted maximal effect.

In the case of `CC1OC2O[C@H]3[C@@H](OCC(O)[C@H]3O)OC(=O)C34CCC(C)(C)CC3C3=CCC5C6(C)CC(O)C(OC7OC(CO)C(O)C(O)C7O[C@@H]7OC[C@H](OC(=O)CC(C)(O)CC(=O)OC1C(OC1OCC(O)C(O)C1O)C2O)[C@@H](O)[C@H]7O)C(C)(CO)C6CCC5(C)C3(C)CC4` (stereo partly specified), the Potency in assay [1] is 8.93 µM (active); in assay [2], 7.09 µM (active).

On to `COC(=O)C1=CO[C@@H](O[C@@H]2O[C@H](CO[C@@H]3O[C@H](COC(=O)/C=C/c4ccc(O)cc4)[C@@H](O)[C@H](O)[C@H]3O)[C@@H](O)[C@H](O)[C@H]2O)[C@@H]2C(CO)=CC[C@H]12`, for which the Potency entry in assay [1] and in assay [2] was “inactive” in each case.

Consider `N#CCC(C1CCCC1)n1cc(-c2ncnc3[nH]ccc23)cn1` (stereo unspecified), for which the Potency in assay [1] and in assay [2] was 10.3 µM (active) in each case.

With `CCc1cccc(CC)c1-n1c(C=C(C)C)c(C(=O)N2CCNCC2)cc(-c2nc(-c3ccc(C(F)(F)F)cc3)cs2)c1=O`, the Potency entry in assay [1] and in assay [2] was “inactive” throughout.

Take `CNC(=O)[C@@H](c1ccccc1)N1CCc2cc(OC)c(OC)cc2[C@@H]1CCc1ccc(C(F)(F)F)cc1`: the Potency in assay [1] and in assay [2] was 20.6 µM (active) each time.

For `COC1CC(OC2CCC3(C)C(=CCC4C3C(OC(C)=O)C(OC(=O)/C=C/c3ccccc3)C3(C)C(C(C)O)CCC43O)C2)OC(C)C1OC1CC(OC)C(OC2OC(C)C(OC3OC(CO)C(O)C(O)C3O)C(OC)C2O)C(C)O1` (stereo unspecified), the viability (% of control) in assay [1] was 69.8% [at 9.25 µM]. For the same compound, the viability, % of control in assay [2] is 71.5% [at 9.25 µM].

`CC1(C)SC2C(NC(=O)[C@H](NC(=O)N3CCNC3=O)c3ccccc3)C(=O)N2C1C(=O)O` (stereo partly specified): the Potency result in assay [1] and in assay [2] was “inactive” throughout.

Take `Cc1occc(=O)c1O[C@@H]1O[C@H](COC(=O)CC(C)(O)CC(=O)O)[C@@H](O)[C@H](O)[C@H]1O` (stereo partly specified): the Potency entry in assay [1] and in assay [2] was “inactive” each time.

As for `Nc1cc(C(F)(F)F)ccc1S`, the Potency was 21.1 µM (active) in assay [1] and 23.7 µM (active) in assay [2].

Turning to `CCC(CC)(NC(=O)C(C)C)C(=O)N[C@@H](CCCN=C(N)N)C(=O)NC1(C(=O)NC(c2ccc(F)cc2)c2ccc(F)cc2)CCCC1`, the Potency entry in assay [1] and in assay [2] was “inactive” throughout.

`COc1ccc(/C=C/C(=O)O[C@@H]2[C@@H](O[C@@H]3O[C@H](CO)[C@@H](O)[C@H](O)[C@H]3O)[C@@H](O)[C@H](O[C@H]3C4C=CO[C@@H](O[C@@H]5O[C@H](CO)[C@@H](O)[C@H](O)[C@H]5O)C4[C@@]4(CO)O[C@@H]34)O[C@H]2C)cc1` (stereo partly specified): the viability (% of control) in assay [1] was 75.2% [at 9.25 µM]. In addition, in assay [2], the viability, % of control is 104% [at 9.25 µM].

As for `C[C@@H]1O[C@@H](O[C@H]2[C@H](O[C@H]3CC[C@@]4(C)C(CC[C@]5(C)C4CC=C4C6CC(C)(C)CC[C@]6(C(=O)O[C@@H]6O[C@H](CO[C@@H]7O[C@H](CO)[C@@H](O[C@@H]8O[C@@H](C)[C@H](O)[C@@H](O)[C@H]8O)[C@H](O)[C@H]7O)[C@@H](O)[C@H](O)[C@H]6O)CC[C@]45C)[C@]3(C)CO)OC[C@H](O)[C@@H]2O)[C@H](O)[C@H](O)[C@H]1O` (stereo partly specified), the viability (% of control) in assay [1] is 69.6% [at 9.25 µM]. For the same compound, the viability, % of control in assay [2] was 88.1% [at 9.25 µM].

Take `CC(C)CN(C[C@@H](O)[C@H](Cc1ccccc1)NC(=O)O[C@@H]1CO[C@H]2OCC[C@H]21)S(=O)(=O)c1ccc(N)cc1`: the Potency result in assay [1] and in assay [2] was “inactive” in each case.

Turning to `CC1(O)CC(O)C2C(C(=O)O)=COC(OC3OC(CO)C(O)C(O)C3OC(=O)/C=C/c3ccc(O)cc3)C21` (stereo unspecified), the Potency result in assay [1] and in assay [2] was “inactive” each time.

On to `C[C@@H]1CC[C@@]2(OC1)O[C@H]1C[C@H]3[C@@H]4CC=C5C[C@@H](O)CC[C@]5(C)[C@H]4CC[C@]3(C)[C@H]1[C@@H]2C`, for which the Potency result in assay [1] and in assay [2] was “inactive” throughout.

Consider `C[C@@H](OC(=O)/C=C/c1ccc(O)cc1)C1=C[C@]2(C=C[C@@H]3C(C(=O)O)=CO[C@@H](O[C@@H]4O[C@H](CO[C@@H]5O[C@H](CO)[C@@H](O)[C@H](O)[C@H]5O)[C@@H](O)[C@H](O)[C@H]4O)[C@@H]32)OC1=O`, for which the Potency entry in assay [1] and in assay [2] was “inactive” each time.

As for `CC(C)[C@@H](C)/C=C/[C@@H](C)[C@H]1CC[C@H]2C3=CC=C4C[C@@H](O)CC[C@]4(C)C3=CC[C@]12C`, the Potency in assay [1] is 16.4 µM (active); in assay [2] it was 11.6 µM (active).

As for `C[C@@H]1CC[C@]2(C(=O)O[C@@H]3O[C@H](CO[C@@H]4O[C@H](CO)[C@@H](O[C@@H]5O[C@@H](C)[C@H](O)[C@@H](O)[C@H]5O)[C@H](O)[C@H]4O)[C@@H](O)[C@H](O)[C@H]3O)CC[C@]3(C)C(=CCC4[C@@]5(C)C[C@@H](O)[C@H](O)[C@@](C)(CO)C5CC[C@]43C)C2[C@H]1C` (stereo partly specified), in assay [1], the viability (% of control) was 87.5% [at 9.25 µM]. Besides, the viability, % of control in assay [2] is 113% [at 9.25 µM].

Consider `C=C1C(=O)OC2/C=C(\CO)CC/C=C(\C=O)C(OC)C(OC(=O)C(C)CC)C12` (stereo unspecified), for which the Potency is 10 µM (active) in assay [1] and 2.52 µM (active) in assay [2].

With `C=C1C(=O)OC2/C=C(\CO)CC/C=C(\C=O)C(O)C(OC(=O)C(C)CC)C12` (stereo unspecified), the Potency in assay [1] is 2.02 µM (active); in assay [2], 2.86 µM (active).

Regarding `O=C(O)/C=C/c1ccc(-c2ccc(O)c(C34CC5CC(CC(C5)C3)C4)c2)cc1`, the Potency in assay [1] was 0.184 µM (active); in assay [2] it was 0.103 µM (active).

With `COc1cc(C2Oc3c(O)cc(CCCO)cc3C2CO)ccc1O[C@H]1O[C@H](C)[C@@H](O)[C@H](O)[C@@H]1O` (stereo partly specified), the Potency entry in assay [1] and in assay [2] was “inactive” each time.

With `CC1(C)CC[C@]2(C(=O)O[C@@H]3O[C@H](CO)[C@@H](O)[C@H](O)[C@H]3O)CC[C@]3(C)C(=CCC4[C@@]5(C)CC[C@H](OC6OC(C(=O)O)C(OC7OC(CO)C(O)C(O)C7O)C(O)C6O)C(C)(C)C5CC[C@]43C)C2C1` (stereo partly specified), the viability (% of control) in assay [1] is 86.6% [at 9.25 µM]. For the same compound, the viability, % of control in assay [2] was 91.6% [at 9.25 µM].

(Values after PubChem BioAssay (NCATS).)
